Where a chain is given by its changes, count along the chain named. In all, about 16,000 sequences were measured (“ka relative to ugcaugu”: median about 0.096, highest 2% from about 0.35 on). The list comes from a sample in which the highest values are over-represented; it also holds similar and randomly drawn sequences.
T1: RBFOX1 RRM RbFoxmut (Fox-RRM*) (Homo sapiens, UniProt Q9NWB1 109-208, R118D;E147R;N151S;E152T)
T1 sequence: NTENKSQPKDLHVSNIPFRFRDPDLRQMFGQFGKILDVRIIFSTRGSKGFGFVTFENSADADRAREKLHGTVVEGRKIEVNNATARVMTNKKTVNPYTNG

B1: CUAUAAG (DNA:RNA)
RNA: GGGAGACCGGAAUUCAGAUUGUCCCUAUAAGUUAAAUCCCGUCGUAGCCACCA
DNA 1: CAATCTGAATTCCGGTCTCCC
DNA 2: TGGTGGCTACGACGGGATT
B2: GUCAGCC (DNA:RNA)
RNA: B1 RNA with C25G, A27C, U28A, A29G, A30C, G31C
DNA 1: CAATCTGAATTCCGGTCTCCC
DNA 2: TGGTGGCTACGACGGGATT
B3: GCACGGU (DNA:RNA)
RNA: B1 RNA with C25G, U26C, U28C, A29G, A30G, G31U
DNA 1: CAATCTGAATTCCGGTCTCCC
DNA 2: TGGTGGCTACGACGGGATT
B4: CUAAUAG (DNA:RNA)
RNA: B1 RNA with U28A, A29U
DNA 1: CAATCTGAATTCCGGTCTCCC
DNA 2: TGGTGGCTACGACGGGATT
B5: UCCGCGC (DNA:RNA)
RNA: GGGAGACCGGAAUUCAGAUUGUCCUCCGCGCUUAAAUCCCGUCGUAGCCACCA
DNA 1: CAATCTGAATTCCGGTCTCCC
DNA 2: TGGTGGCTACGACGGGATT
B6: CCCAGAA (DNA:RNA)
RNA: B1 RNA with U26C, A27C, U28A, A29G, G31A
DNA 1: CAATCTGAATTCCGGTCTCCC
DNA 2: TGGTGGCTACGACGGGATT
B7: UAGAAUC (DNA:RNA)
RNA: B5 RNA with C26A, C27G, G28A, C29A, G30U
DNA 1: CAATCTGAATTCCGGTCTCCC
DNA 2: TGGTGGCTACGACGGGATT
B8: UAGAUUG (DNA:RNA)
RNA: B1 RNA with C25U, U26A, A27G, U28A, A29U, A30U
DNA 1: CAATCTGAATTCCGGTCTCCC
DNA 2: TGGTGGCTACGACGGGATT
B9: UAGAAUG (DNA:RNA)
RNA: B1 RNA with C25U, U26A, A27G, U28A, A30U
DNA 1: CAATCTGAATTCCGGTCTCCC
DNA 2: TGGTGGCTACGACGGGATT
B10: CAGAAUG (DNA:RNA)
RNA: B1 RNA with U26A, A27G, U28A, A30U
DNA 1: CAATCTGAATTCCGGTCTCCC
DNA 2: TGGTGGCTACGACGGGATT
B11: CAGAUUG (DNA:RNA)
RNA: B1 RNA with U26A, A27G, U28A, A29U, A30U
DNA 1: CAATCTGAATTCCGGTCTCCC
DNA 2: TGGTGGCTACGACGGGATT
B12: GAGCACA (DNA:RNA)
RNA: B1 RNA with C25G, U26A, A27G, U28C, A30C, G31A
DNA 1: CAATCTGAATTCCGGTCTCCC
DNA 2: TGGTGGCTACGACGGGATT
B13: UGGCUAC (DNA:RNA)
RNA: B5 RNA with C26G, C27G, G28C, C29U, G30A
DNA 1: CAATCTGAATTCCGGTCTCCC
DNA 2: TGGTGGCTACGACGGGATT
B14: UGGCCCU (DNA:RNA)
RNA: B5 RNA with C26G, C27G, G28C, G30C, C31U
DNA 1: CAATCTGAATTCCGGTCTCCC
DNA 2: TGGTGGCTACGACGGGATT
B15: GGUCGUC (DNA:RNA)
RNA: B5 RNA with U25G, C26G, C27U, G28C, C29G, G30U
DNA 1: CAATCTGAATTCCGGTCTCCC
DNA 2: TGGTGGCTACGACGGGATT
B16: CGUCGUC (DNA:RNA)
RNA: B1 RNA with U26G, A27U, U28C, A29G, A30U, G31C
DNA 1: CAATCTGAATTCCGGTCTCCC
DNA 2: TGGTGGCTACGACGGGATT
B17: CGUCUUG (DNA:RNA)
RNA: B1 RNA with U26G, A27U, U28C, A29U, A30U
DNA 1: CAATCTGAATTCCGGTCTCCC
DNA 2: TGGTGGCTACGACGGGATT
B18: GUUGGUC (DNA:RNA)
RNA: B5 RNA with U25G, C26U, C27U, C29G, G30U
DNA 1: CAATCTGAATTCCGGTCTCCC
DNA 2: TGGTGGCTACGACGGGATT
B19: CACCGUC (DNA:RNA)
RNA: B5 RNA with U25C, C26A, G28C, C29G, G30U
DNA 1: CAATCTGAATTCCGGTCTCCC
DNA 2: TGGTGGCTACGACGGGATT
B20: ACCAGUC (DNA:RNA)
RNA: B5 RNA with U25A, G28A, C29G, G30U
DNA 1: CAATCTGAATTCCGGTCTCCC
DNA 2: TGGTGGCTACGACGGGATT
B21: GGUCUUG (DNA:RNA)
RNA: B1 RNA with C25G, U26G, A27U, U28C, A29U, A30U
DNA 1: CAATCTGAATTCCGGTCTCCC
DNA 2: TGGTGGCTACGACGGGATT
B22: GUCGGUC (DNA:RNA)
RNA: B5 RNA with U25G, C26U, C29G, G30U
DNA 1: CAATCTGAATTCCGGTCTCCC
DNA 2: TGGTGGCTACGACGGGATT
B23: AGUCGUC (DNA:RNA)
RNA: B5 RNA with U25A, C26G, C27U, G28C, C29G, G30U
DNA 1: CAATCTGAATTCCGGTCTCCC
DNA 2: TGGTGGCTACGACGGGATT
B24: GGAUUGG (DNA:RNA)
RNA: B1 RNA with C25G, U26G, A29U, A30G
DNA 1: CAATCTGAATTCCGGTCTCCC
DNA 2: TGGTGGCTACGACGGGATT
B25: GUCUUGG (DNA:RNA)
RNA: B1 RNA with C25G, A27C, A29U, A30G
DNA 1: CAATCTGAATTCCGGTCTCCC
DNA 2: TGGTGGCTACGACGGGATT
B26: AGUCUUG (DNA:RNA)
RNA: B1 RNA with C25A, U26G, A27U, U28C, A29U, A30U
DNA 1: CAATCTGAATTCCGGTCTCCC
DNA 2: TGGTGGCTACGACGGGATT
B27: AGAGUGG (DNA:RNA)
RNA: B1 RNA with C25A, U26G, U28G, A29U, A30G
DNA 1: CAATCTGAATTCCGGTCTCCC
DNA 2: TGGTGGCTACGACGGGATT
B28: UCUGGAG (DNA:RNA)
RNA: B5 RNA with C27U, C29G, G30A, C31G
DNA 1: CAATCTGAATTCCGGTCTCCC
DNA 2: TGGTGGCTACGACGGGATT
B29: AUGUAGG (DNA:RNA)
RNA: B1 RNA with C25A, A27G, A30G
DNA 1: CAATCTGAATTCCGGTCTCCC
DNA 2: TGGTGGCTACGACGGGATT
B30: AUCUCCA (DNA:RNA)
RNA: B1 RNA with C25A, A27C, A29C, A30C, G31A
DNA 1: CAATCTGAATTCCGGTCTCCC
DNA 2: TGGTGGCTACGACGGGATT
B31: GAUAAGU (DNA:RNA)
RNA: B1 RNA with C25G, U26A, A27U, U28A, A30G, G31U
DNA 1: CAATCTGAATTCCGGTCTCCC
DNA 2: TGGTGGCTACGACGGGATT

Molecular target: T1, RBFOX1 RRM RbFoxmut (Fox-RRM*)
Assay: EMSA; HiTS-Eq, 1 nM pool, 10 min; buffer printed only for the single-RNA assays: 10 mM Tris pH 7.5, 150 mM NaCl, 3.4 mM EDTA, 0.001% NP-40, 30 C
Conditions: tags: His6 N-terminal (pET28a); label: 5' 32P
How it was run: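 Purified RbFox RRM, wild type or mutant, was incubated for 10 min in 50 µL with 1 nM of a 5′-radiolabelled RNA pool carrying 7 randomized nucleotides, whose flanks were annealed to DNA oligonucleotides, over a series of increasing protein concentrations. Unbound RNA was resolved on 8% native PAGE, cut out, reverse-transcribed, barcoded by PCR and sequenced on an Illumina HiSeq 2500. Relative association constants were derived from changes in read counts for each RNA species versus the control reaction and normalised to the cognate motif.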

Binder	binding signal
B1	0.0991 KA relative to UGCAUGU
B2	0.0902 KA relative to UGCAUGU
B3	0.289 KA relative to UGCAUGU
B4	0.0844 KA relative to UGCAUGU
B5	0.0955 KA relative to UGCAUGU
B6	0.0718 KA relative to UGCAUGU
B7	0.125 KA relative to UGCAUGU
B8	0.194 KA relative to UGCAUGU
B9	0.953 KA relative to UGCAUGU
B10	1.17 KA relative to UGCAUGU
B11	0.225 KA relative to UGCAUGU
B12	0.0821 KA relative to UGCAUGU
B13	0.0987 KA relative to UGCAUGU
B14	0.0838 KA relative to UGCAUGU
B15	0.159 KA relative to UGCAUGU
B16	0.186 KA relative to UGCAUGU

Binder	binding signal
B17	0.615 KA relative to UGCAUGU
B18	0.164 KA relative to UGCAUGU
B19	0.0639 KA relative to UGCAUGU
B20	0.063 KA relative to UGCAUGU
B21	0.368 KA relative to UGCAUGU
B22	0.171 KA relative to UGCAUGU
B23	0.117 KA relative to UGCAUGU
B24	0.219 KA relative to UGCAUGU
B25	0.403 KA relative to UGCAUGU
B26	0.459 KA relative to UGCAUGU
B27	0.107 KA relative to UGCAUGU
B28	0.0838 KA relative to UGCAUGU
B29	0.128 KA relative to UGCAUGU
B30	0.0926 KA relative to UGCAUGU
B31	0.0905 KA relative to UGCAUGU

From PMC9911399, “Two distinct binding modes provide the RNA-binding protein RbFox with extraordinary sequence specificity”
